Measurements reported in the supplement of paper PMC10849652.
About 8,800 targets were measured; listed, in parts, are those with a hit and a random draw of the rest. About 0.5% of all pairs of compound and target were hits. Values without a mark were called inactive.

What was measured:
Assay in all cases: log2 fold change, soluble protein after heating vs DMSO (PISA); higher = thermal stabilisation; K562 lysate, 10 uM; active = over 0.2 and 3.5 SD of the protein, either way, in both replicates (recomputed)
lapatinib = compound: CS(=O)(=O)CCNCc1ccc(-c2ccc3ncnc(Nc4ccc(OCc5cccc(F)c5)c(Cl)c4)c3c2)o1 [lapatinib]
Summary of the method: (§1)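 The values are log-two fold changes in thermal stability compared with solvent controls and come from duplicates. They were obtained by TMTpro 16plex LC-MS/MS, with channel sums equalised, on the supernatant after 21,000xg for 90 min. That supernatant came from crude K562 extract at 1 mg/mL protein treated with 10 μM compound for 30 min, heated for 3 min across 48°C-58°C, pooled and brought to 0.5% NP-40 at 4°C.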

pictilisib = compound: CS(=O)(=O)N1CCN(Cc2cc3nc(-c4cccc5[nH]ncc45)nc(N4CCOCC4)c3s2)CC1 [pictilisib]
Summary of the method: as §1

crizotinib = compound: C[C@@H](Oc1cc(-c2cnn(C3CCNCC3)c2)cnc1N)c1c(Cl)ccc(F)c1Cl [crizotinib]
Summary of the method: as §1

[1] = compound: C[C@H](C1=CC=C(C=C1)C(=O)NC2=C3C=CNC3=NC=C2)N
Summary of the method: as §1

duvelisib = compound: C[C@H](Nc1ncnc2nc[nH]c12)c1cc2cccc(Cl)c2c(=O)n1-c1ccccc1 [duvelisib]
Summary of the method: as §1

gandotinib = compound: Cc1cc(Nc2cc(CN3CCOCC3)c3nc(C)c(Cc4ccc(Cl)cc4F)n3n2)n[nH]1 [gandotinib]
Summary of the method: as §1

tozasertib = compound: Cc1cc(Nc2cc(N3CCN(C)CC3)nc(Sc3ccc(NC(=O)C4CC4)cc3)n2)n[nH]1 [tozasertib]
Summary of the method: as §1

doramapimod = compound: Cc1ccc(-n2nc(C(C)(C)C)cc2NC(=O)Nc2ccc(OCCN3CCOCC3)c3ccccc23)cc1 [doramapimod]
Summary of the method: as §1

bafetinib = compound: Cc1ccc(NC(=O)c2ccc(CN3CC[C@H](N(C)C)C3)c(C(F)(F)F)c2)cc1Nc1nccc(-c2cncnc2)n1 [bafetinib]
Summary of the method: as §1

[2] = compound: Cc1cccc(CC(=O)N2CCc3c2ccc(-c2cn(C)c4ncnc(N)c24)c3F)n1
Summary of the method: as §1

Chain of UniProt Q96RE7 (Q96RE7 whole entry, looked up): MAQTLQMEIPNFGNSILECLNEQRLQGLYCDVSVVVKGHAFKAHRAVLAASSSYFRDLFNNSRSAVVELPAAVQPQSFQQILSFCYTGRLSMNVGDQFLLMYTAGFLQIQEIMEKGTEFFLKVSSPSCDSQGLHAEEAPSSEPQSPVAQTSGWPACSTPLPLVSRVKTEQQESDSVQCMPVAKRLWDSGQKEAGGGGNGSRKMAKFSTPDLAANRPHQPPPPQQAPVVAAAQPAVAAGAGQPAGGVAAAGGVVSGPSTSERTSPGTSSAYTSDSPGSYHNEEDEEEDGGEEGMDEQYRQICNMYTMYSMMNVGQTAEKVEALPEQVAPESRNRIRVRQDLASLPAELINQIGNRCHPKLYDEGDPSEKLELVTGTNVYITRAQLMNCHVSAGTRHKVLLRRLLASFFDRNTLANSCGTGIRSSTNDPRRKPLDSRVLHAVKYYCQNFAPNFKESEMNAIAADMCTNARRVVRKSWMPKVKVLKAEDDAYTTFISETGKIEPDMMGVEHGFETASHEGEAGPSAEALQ
Chain of UniProt O00159 (O00159 whole entry, looked up): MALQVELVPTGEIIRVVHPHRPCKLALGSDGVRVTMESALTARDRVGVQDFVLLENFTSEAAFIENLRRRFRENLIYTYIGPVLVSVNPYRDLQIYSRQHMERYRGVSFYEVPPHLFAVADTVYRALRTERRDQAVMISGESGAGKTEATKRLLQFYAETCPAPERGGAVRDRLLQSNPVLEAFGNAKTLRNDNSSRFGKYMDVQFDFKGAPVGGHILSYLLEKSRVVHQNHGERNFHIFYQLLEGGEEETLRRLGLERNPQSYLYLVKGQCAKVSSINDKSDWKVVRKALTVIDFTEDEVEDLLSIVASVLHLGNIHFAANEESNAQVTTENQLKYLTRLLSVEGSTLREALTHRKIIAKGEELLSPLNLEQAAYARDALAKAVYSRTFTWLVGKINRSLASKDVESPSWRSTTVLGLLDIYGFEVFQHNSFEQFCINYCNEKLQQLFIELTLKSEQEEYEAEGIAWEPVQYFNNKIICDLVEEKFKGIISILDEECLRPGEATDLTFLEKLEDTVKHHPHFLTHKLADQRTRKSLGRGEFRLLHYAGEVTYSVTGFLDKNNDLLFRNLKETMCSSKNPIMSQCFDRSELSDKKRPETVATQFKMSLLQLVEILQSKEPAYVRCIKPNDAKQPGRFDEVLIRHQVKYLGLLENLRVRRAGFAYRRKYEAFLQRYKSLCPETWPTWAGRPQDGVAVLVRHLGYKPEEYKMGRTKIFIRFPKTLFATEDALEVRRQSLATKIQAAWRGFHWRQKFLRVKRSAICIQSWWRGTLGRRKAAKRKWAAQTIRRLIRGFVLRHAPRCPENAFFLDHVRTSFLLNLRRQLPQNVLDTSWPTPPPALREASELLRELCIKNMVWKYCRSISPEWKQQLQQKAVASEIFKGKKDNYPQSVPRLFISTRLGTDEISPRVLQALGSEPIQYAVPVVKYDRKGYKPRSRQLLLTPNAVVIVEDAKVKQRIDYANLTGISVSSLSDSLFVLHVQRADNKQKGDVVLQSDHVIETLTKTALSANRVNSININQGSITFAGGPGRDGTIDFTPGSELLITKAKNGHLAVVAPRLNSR
Chain of UniProt Q9NZT2 (Q9NZT2 whole entry, looked up): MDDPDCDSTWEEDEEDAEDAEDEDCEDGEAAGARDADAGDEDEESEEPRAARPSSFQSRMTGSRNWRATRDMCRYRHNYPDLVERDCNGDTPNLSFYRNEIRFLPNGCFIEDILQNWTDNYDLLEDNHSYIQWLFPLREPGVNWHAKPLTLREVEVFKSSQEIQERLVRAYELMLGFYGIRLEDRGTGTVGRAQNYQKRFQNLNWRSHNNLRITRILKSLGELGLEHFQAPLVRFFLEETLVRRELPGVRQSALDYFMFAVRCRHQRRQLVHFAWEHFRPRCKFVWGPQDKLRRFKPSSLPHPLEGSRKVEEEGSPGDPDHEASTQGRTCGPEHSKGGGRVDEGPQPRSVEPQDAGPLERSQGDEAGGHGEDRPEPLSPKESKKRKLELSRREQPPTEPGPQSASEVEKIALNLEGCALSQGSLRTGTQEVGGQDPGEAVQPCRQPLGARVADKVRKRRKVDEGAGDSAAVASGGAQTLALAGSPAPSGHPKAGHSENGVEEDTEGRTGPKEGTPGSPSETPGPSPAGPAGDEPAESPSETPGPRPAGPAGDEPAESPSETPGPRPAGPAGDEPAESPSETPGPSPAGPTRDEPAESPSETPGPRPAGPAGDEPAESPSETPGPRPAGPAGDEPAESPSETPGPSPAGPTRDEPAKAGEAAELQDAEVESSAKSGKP
Chain of UniProt Q460N5 (Q460N5 whole entry, looked up): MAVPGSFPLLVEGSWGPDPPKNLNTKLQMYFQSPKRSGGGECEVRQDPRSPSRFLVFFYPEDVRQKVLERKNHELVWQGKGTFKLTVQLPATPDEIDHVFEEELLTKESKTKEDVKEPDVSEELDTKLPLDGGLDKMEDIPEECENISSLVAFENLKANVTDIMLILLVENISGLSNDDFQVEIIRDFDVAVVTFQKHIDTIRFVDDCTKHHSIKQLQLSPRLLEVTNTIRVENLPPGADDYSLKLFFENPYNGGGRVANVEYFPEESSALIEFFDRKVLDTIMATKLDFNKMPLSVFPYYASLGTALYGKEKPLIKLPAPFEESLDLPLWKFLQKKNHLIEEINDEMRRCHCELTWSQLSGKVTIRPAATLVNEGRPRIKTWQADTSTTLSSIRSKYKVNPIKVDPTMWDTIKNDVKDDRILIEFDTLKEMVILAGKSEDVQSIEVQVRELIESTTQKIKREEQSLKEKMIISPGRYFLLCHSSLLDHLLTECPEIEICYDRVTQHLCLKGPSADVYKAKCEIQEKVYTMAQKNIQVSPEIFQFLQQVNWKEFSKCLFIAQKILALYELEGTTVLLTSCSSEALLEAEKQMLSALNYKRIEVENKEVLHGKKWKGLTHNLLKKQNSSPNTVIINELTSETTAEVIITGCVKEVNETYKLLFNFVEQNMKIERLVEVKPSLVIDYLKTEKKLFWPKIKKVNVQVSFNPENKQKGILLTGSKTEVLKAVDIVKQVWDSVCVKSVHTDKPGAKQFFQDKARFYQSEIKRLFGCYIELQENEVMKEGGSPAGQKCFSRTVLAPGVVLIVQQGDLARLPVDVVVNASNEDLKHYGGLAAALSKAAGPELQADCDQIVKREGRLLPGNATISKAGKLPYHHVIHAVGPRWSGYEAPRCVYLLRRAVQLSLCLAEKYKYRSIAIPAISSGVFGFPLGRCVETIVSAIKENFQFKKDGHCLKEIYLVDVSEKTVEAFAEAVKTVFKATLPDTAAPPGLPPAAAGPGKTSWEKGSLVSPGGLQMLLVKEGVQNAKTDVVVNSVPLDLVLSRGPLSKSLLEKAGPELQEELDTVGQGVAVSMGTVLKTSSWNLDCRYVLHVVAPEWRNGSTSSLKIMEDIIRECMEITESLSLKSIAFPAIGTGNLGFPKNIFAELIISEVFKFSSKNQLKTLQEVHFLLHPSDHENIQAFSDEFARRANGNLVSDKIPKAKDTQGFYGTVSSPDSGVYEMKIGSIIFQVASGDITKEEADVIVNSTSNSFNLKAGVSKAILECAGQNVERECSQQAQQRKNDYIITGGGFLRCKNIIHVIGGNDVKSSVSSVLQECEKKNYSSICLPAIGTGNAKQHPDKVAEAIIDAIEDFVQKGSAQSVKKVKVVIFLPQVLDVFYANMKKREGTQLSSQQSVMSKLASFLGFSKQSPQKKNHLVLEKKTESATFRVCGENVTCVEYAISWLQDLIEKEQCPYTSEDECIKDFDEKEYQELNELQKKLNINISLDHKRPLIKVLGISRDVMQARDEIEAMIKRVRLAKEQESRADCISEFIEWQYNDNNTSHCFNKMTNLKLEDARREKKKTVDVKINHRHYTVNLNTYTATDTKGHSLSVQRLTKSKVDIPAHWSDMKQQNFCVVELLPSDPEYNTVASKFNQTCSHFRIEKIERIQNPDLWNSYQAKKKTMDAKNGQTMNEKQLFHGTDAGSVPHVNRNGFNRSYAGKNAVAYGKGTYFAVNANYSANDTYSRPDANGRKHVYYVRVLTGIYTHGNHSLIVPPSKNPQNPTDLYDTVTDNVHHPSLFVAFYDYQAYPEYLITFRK
Chain of UniProt Q9BPZ3 (Q9BPZ3 whole entry, looked up): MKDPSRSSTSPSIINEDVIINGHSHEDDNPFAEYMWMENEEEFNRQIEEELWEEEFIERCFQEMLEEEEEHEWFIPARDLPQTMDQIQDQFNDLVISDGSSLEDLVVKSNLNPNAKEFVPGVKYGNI
Chain of UniProt Q9Y5N5 (Q9Y5N5 whole entry, looked up, one chain of several): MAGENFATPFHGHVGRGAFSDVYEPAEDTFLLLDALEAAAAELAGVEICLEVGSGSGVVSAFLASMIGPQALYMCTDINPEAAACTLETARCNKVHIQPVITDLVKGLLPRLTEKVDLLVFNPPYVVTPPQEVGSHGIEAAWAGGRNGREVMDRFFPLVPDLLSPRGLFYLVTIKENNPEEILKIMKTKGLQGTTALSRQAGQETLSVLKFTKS
Chain of UniProt P49116 (P49116 whole entry, looked up): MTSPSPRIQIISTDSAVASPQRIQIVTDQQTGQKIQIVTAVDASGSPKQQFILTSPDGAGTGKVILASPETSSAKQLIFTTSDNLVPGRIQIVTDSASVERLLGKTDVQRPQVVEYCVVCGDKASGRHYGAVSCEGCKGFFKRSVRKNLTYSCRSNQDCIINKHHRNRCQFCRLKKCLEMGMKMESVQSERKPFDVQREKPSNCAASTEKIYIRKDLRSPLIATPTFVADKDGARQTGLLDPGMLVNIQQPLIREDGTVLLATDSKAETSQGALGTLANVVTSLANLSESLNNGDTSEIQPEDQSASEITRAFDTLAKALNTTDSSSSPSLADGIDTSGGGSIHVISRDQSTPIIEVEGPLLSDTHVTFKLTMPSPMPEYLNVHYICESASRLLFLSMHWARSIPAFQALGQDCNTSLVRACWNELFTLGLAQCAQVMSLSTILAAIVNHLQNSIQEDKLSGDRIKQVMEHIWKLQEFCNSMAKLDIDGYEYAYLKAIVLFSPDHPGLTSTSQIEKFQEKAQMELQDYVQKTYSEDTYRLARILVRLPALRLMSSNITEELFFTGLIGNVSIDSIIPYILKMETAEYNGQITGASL

Target | log2 fold change (lapatinib) | log2 fold change (pictilisib) | log2 fold change (crizotinib) | log2 fold change [1] | log2 fold change (duvelisib) | log2 fold change (gandotinib) | log2 fold change (tozasertib) | log2 fold change (doramapimod) | log2 fold change (bafetinib) | log2 fold change [2]
MTHFD1, A0A384N5Y3 | -0.008 | -0.003 | -0.064 | 0.04 | 0.015 | -0.087 | 0.028 | 0.043 | -0.041 | -0.025
NCAPD3 (UniProt P42695) | -0.015 | -0.009 | -0.065 | -0.013 | -0.004 | -0.099 | -0.013 | 0.02 | -0.024 | 0.047
NR2C2 isoform 2 (UniProt P49116) | -0.014 | -0.025 | -0.004 | 0.064 | -0.014 | -0.079 | -0.005 | -0.004 | 0.145 | -0.025
OSBP2 (UniProt Q969R2) | 0.003 | 0.024 | -0.074 | -0.666 (active) | 0.116 | 0.194 | -0.028 | 0.018 | -0.037 | 0.23
N6AMT1 (UniProt Q9Y5N5) | -0.018 | -0.038 | -0.02 | 0.34 (active) | -0.017 | -0.033 | 0.008 | 0.014 | -0.109 | -0.098
NEBL isoform 2 (UniProt O76041) | 0.003 | 0.044 | 0.059 | -0.135 | -0.046 | 0.094 | -0.018 | -0.018 | 0.105 | 0.073
OSBPL3 isoform 2 (UniProt Q9H4L5) | 0.073 | -0.039 | 0.014 | -0.045 | 0.03 | -0.052 | -0.005 | 0.107 | 0.269 | 0.035
NCKAP1L (UniProt P55160) | 0 | 0 | -0.061 | -0.002 | 0.02 | 0.025 | 0.018 | -0.011 | -0.324 | 0.017
NCK1 (UniProt P16333) | 0.025 | 0 | -0.024 | 0.065 | 0.014 | -0.051 | 0.005 | 0.03 | -0.033 | -0.024
NUP160 (UniProt Q12769) | 0.004 | -0.046 | -0.028 | 0.003 | -0.007 | -0.102 | 0.015 | 0.032 | -0.059 | -0.007
NFAT5 isoform 5 (UniProt O94916) | 0.033 | -0.002 | 0.053 | -0.053 | -0.041 | 0.045 | -0.039 | 0.007 | -0.041 | 0.008
MTCH2 (UniProt Q9Y6C9) | -0.023 | -0.018 | -0.059 | -0.144 | -0.011 | 0.142 | -0.028 | 0.024 | -0.04 | 0.022
OGFR (UniProt Q9NZT2) | 0.014 | -0.012 | 0.052 | 0.128 | -0.008 | -0.062 | -0.043 | -0.012 | 0.043 | -0.037
NCAPD2 (UniProt Q15021) | -0.033 | 0.001 | -0.049 | -0.003 | 0.014 | -0.115 | -0.006 | 0.011 | -0.036 | 0.029
NDUFAF5 (UniProt Q5TEU4) | 0.002 | -0.02 | -0.044 | -0.212 | -0.286 (active) | 0.026 | 0.068 | 0.129 | -0.019 | -0.061
NQO1 (UniProt P15559) | -0.055 | -0.048 | -0.04 | -0.074 | 0.012 | 0.009 | 0.022 | -0.333 (active) | -0.023 | 0.262 (active)
NPM3 (UniProt O75607) | 0.087 | 0.053 | -0.02 | -0.201 | 0.014 | 0.068 | -0.036 | 0.027 | 0.04 | 0.164
NAA35 (UniProt Q5VZE5) | 0.009 | 0.032 | -0.031 | 0.082 | -0.007 | -0.042 | -0.003 | 0.031 | -0.057 | -0.022
NUP93 (UniProt Q8N1F7) | -0.011 | -0.029 | -0.03 | -0.027 | -0.03 | -0.158 | 0.015 | 0.022 | -0.054 | 0.07
PAIP2 (UniProt Q9BPZ3) | 0.013 | -0.036 | 0.021 | -0.008 | -0.04 | 0.022 | 0.035 | 0.043 | 0.073 | 0.02
NUP188 (UniProt Q5SRE5) | -0.063 | -0.04 | -0.05 | -0.024 | 0.004 | -0.127 | -0.012 | -0.034 | -0.031 | 0.039
PARP14 (UniProt Q460N5) | -0.018 | -0.057 | -0.154 | 0.148 | -0.13 | -0.123 | -0.013 | -0.013 | -0.081 | 0
MYO1C (UniProt O00159) | -0.078 | 0.007 | -0.09 | 0.027 | 0.075 | -0.036 | 0.014 | 0.065 | 0.068 | -0.023
MRPS31 (UniProt Q92665) | 0.012 | 0.012 | -0.02 | -0.002 | -0.015 | -0.006 | 0.033 | 0.047 | -0.009 | 0.051
MVB12A (UniProt Q96EY5) | 0.012 | -0.027 | -0.025 | 0 | -0.04 | -0.031 | -0.046 | 0.012 | -0.015 | -0.031
MSI2 (UniProt Q96DH6) | 0 | -0.057 | 0.036 | 0.024 | -0.052 | -0.031 | 0.01 | -0.23 (active) | -0.066 | 0.07
NACC1 (UniProt Q96RE7) | -0.032 | 0.034 | 0.01 | -0.066 | -0.002 | 0.006 | -0.015 | -0.011 | -0.078 | 0.044
NOA1 (UniProt Q8NC60) | -0.043 | 0.032 | -0.052 | -0.282 | 0.014 | 0.039 | -0.034 | 0.021 | -0.221 | 0.167
NUP205 (UniProt Q92621) | -0.03 | -0.041 | -0.1 | -0.047 | -0.008 | -0.143 | 0.015 | 0.043 | -0.089 | 0.031
